Screening data as filed in PubChem BioAssay.
Rows were chosen to be rich in hits. Some 3.8% of all compounds tested hit in one or more screens of this group.
TGFb SMAD3 inh = inhibitors of TGF-b signaling | HepG2 CAGA-GFP TGF-b/SMAD3 reporter, GFP fluorescence, 18 h; TGF-beta stimulated, 500 pg/mL final | Potency, µM (series often up to 46.1 µM), without a hit: at the highest dose activity, negative = inhibition, most hits filed as inhibitors | hit rate 1.2% among 410,000 | AID 588855; also: % is scaled to controls: 0 for no effect and ±100 for the full control effect; nearly all actives have a fitted effect of over 65% in size
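TGF-beta reporter screen: HEPG2 CAGA-GFP, 1% FBS, 500 pg/mL TGF-beta final, 18 h; per-cell GFP summed per well; curves fitted and categorized by class.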
HepG2 tox = counter-screen for TGF-b inhibitors: cytotoxicity in HepG2 cells | Potency, µM (highest dose often 46.1 µM), inactives show at the top dose activity change, negative = cytotoxicity, hits mostly cytotoxic | HepG2 CAGA-GFP viability, ATP luminescence, 18 h | hit rate 0.76% among 410,000
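CellTiter-Glo luminescence gave cytotoxicity after 18 hours at 37 degrees C. The cells were HepG2 CAGA-GFP in 1% FBS DMEM, stimulated with 500 pg/mL TGF-beta after compound addition. %Activity was normalised to no-cell wells (complete cell-killing) and DMSO (no toxicity), and curves were fitted and classified.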
A549 tox = counter-screen for Nrf2 inhibitors: cytotoxicity in A549 cells; A549 ARE-Fluc cells, CellTiter-Fluor viability, 18-24 h; Potency, µM (doses to about 46 µM), inactives show at the highest dose activity change, negative = cytotoxicity, actives largely listed as inhibitors; hit rate 0.16% among 390,000; AID 504648; also: % is scaled to controls: 0 for no effect and ±100 for the full control effect
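A549 ARE_Fluc cells in 5% FBS OPTI-MEM were exposed to compounds in concentration-response for 18-24 h at 37 deg C. Viability was read by CellTiter-Fluor fluorescence (Ex 405/Em 525) after 30 min, before the luciferase read.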
ATXN2 expr inh = ATXN2 expression inhibition; AID 1745845; HEK-293 ATXN2-luciferase reporter, luminescence, 24 h; Potency, µM (highest dose often 57 µM), without a hit: at the top dose activity change, negative = inhibition, usual class: inhibitors; hit rate 0.72% among 360,000; also: % is scaled to controls: 0 for no effect and ±100 for the full control effect; nearly all actives have a fitted effect of over 55% in size
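ATXN2-luciferase reporter cells (luciferase flanked by upstream and downstream ATXN2 gene portions) were treated 24 h at 37 °C with compounds at up to 57 uM. SteadyGlo luminescence gave expression; GF-AFC fluorescence gave viability.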
Nrf2 block = blocks Nrf2 signaling; Potency, µM (series often up to 46 µM), for the others: at the top dose activity change, negative = inhibition, hits mostly inhibitors; hit rate 2.1% among 360,000; A549 ARE-Fluc reporter, luciferase luminescence, 18-24 h; also: % is scaled to controls: 0 for no effect and ±100 for the full control effect; nearly all actives have a fitted effect of over 60% in size
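In this cell-based qHTS, ARE-driven firefly luciferase in A549 cells reports Nrf2 activity; the luminescent signal after BugLite lysis is the measured value, with a prior CellTiter-Fluor read for cell health.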
ATXN viability = cell viability loss in ATXN counter-screen. S2 cells (HEK-293 line with an ATXN2-luciferase reporter) viability, CellTiter-Fluor protease fluorescence, 24 h. Potency, µM (doses to about 56.7 µM), hits mostly cytotoxic. hit rate 0.49% among 400,000. AID 651635; also: nearly all actives have a fitted effect of over 40% in size
Numbers without * were called inactive; i = inactive; ? = inconclusive; / = no result shown; ! = not confirmed by another sample; [ ] = remark or other dose. Calls follow the shape of the dose curve; as a rule, active = well fitted curve in the direction sought with a large enough effect; inconclusive = small, poorly fitted or top-dose-only effect, or another doubt; inactive = no such curve, though single readings can be large; an effect the other way counts as inactive or inconclusive. Potency is read from the fitted curve at half-maximal effect.

SMILES	TGFb SMAD3 inh	HepG2 tox	A549 tox	ATXN2 expr inh	Nrf2 block	ATXN viability
CC(C)N1CCc2c(sc(NC(=O)c3cc4cc([N+](=O)[O-])ccc4s3)c2C(N)=O)C1	?	13µM*	-1%	?	-15%	/
CCC(CC)C(=O)Nc1ccc(OCc2cc(=O)n3ccc(C)cc3n2)cc1	-1%	-3%	2%	/	/	/
O=[N+]([O-])c1ccc(N2CCCCC2)cc1SCCO	-3%	3%	-4%	-32%	5%	i
Oc1ccc(NCc2ccccc2OCc2ccc(Cl)cc2)cc1	5.6µM*	13µM*	11%	/	7%	/
CCCC12CN3CC(CCC)(CN(C1)C3c1c(C)[nH]c(=O)[nH]c1=O)C2=O (stereo unspecified)	-3%	-6%	6%	7%	10%	i
COc1ccc(C(=O)NCCn2cc(SCC(=O)Nc3ccc(C)cc3)c3ccccc32)cc1	?	-3%	-26%	?	/	?
COc1ccccc1NC(=O)c1ccccc1C(=O)N(C)Cc1ccccc1	31%	3%	3%	2%	?	i
CCOC(=O)c1nc(S(C)(=O)=O)ncc1Cl	?	11µM*	-26%	?	0%	/
CC1=C(C(=O)Nc2ccccc2)C(c2ccc(O)cc2)n2nc(-c3ccc(Cl)cc3)nc2N1 (stereo unspecified)	?	-77%	-11%	0%	-13%	28µM*
CC1CCc2c(sc(NC(=O)c3ccco3)c2C(=O)O)C1 (stereo unspecified)	-13%	5%	?	-1%	?	i
COc1ccc(C(=O)NCCn2cc(SCC(=O)Nc3ccc(F)cc3)c3ccccc32)cc1	?	-30%	-14%	?	?	32µM*
Cc1ccc(NC(=O)C2CCCN(S(=O)(=O)c3ccc4c(c3)CCCC(=O)N4)C2)cc1N(C)C (stereo unspecified)	-13%	-19%	1%	-23%	16µM*	?
Cc1ccc(C)c(OCCn2c(C3CC(=O)N(Cc4ccc(F)cc4)C3)nc3ccccc32)c1 (stereo unspecified)	13µM*	-104%	-5%	?	?	/
CC1CCCN(S(=O)(=O)c2cc3c4c(c2)C(C)C(=O)N4CCC3)C1 (stereo unspecified)	2%	5%	1%	-1%	-14%	i
Cc1ccc(CN2C(=O)c3ccccc3Sc3ccc(C(=O)NC4CCCCC4)cc32)cc1	-2%	-5%	-6%	/	/	/
CCCC(=O)C1=C(O)C(c2cccc(Oc3ccccc3)c2)CCC1=O (stereo unspecified)	4%	-2%	?	/	18µM*	i
O=c1c(Br)ccc(Br)cc1Br	1.6µM*	4µM*	?	6µM*	?	7.5µM*
C/C(N)=C(/C#N)C(=O)CSc1nc2ccccc2c(=O)n1Cc1ccc(F)cc1	11µM*	-46%	0%	/	?	?
Cc1ccc(-n2nnnc2CNC(=O)c2ccccc2)cc1C	1%	0%	-1%	/	/	/
Cc1cc(C)c(-c2csc(NC(=O)/C=C/c3cccs3)n2)c(C)c1	?	-6%	-16%	?	23µM*	i
CCC1C(c2ccccc2)N(C)C(c2ccccc2)CC1(O)c1ccccc1 (stereo unspecified)	?	13µM*	-12%	-6%	3%	?
CCCOc1ccc(C(=O)NNC(=S)NC(=O)c2cc(-c3ccc(Cl)cc3)nc3ccccc23)cc1	-13%	-31%	-18%	-7%	4.6µM*	?
CC(=O)c1ccc(NC(=O)c2ccc(-c3nc(CSc4ccccc4)c(C)o3)cc2)cc1	-27%	-20%	1%	/	10µM*	/
CCOC(=O)Cc1ccc(NC(=O)c2ccc(C(C)(C)C)cc2)cc1	-17%	-57%	?	2.8µM*	2.6µM*	?
CCOc1ccc(N2C(=O)C(CC(=O)Nc3ccccc3)N(Cc3ccccn3)C2=S)cc1 (stereo unspecified)	-19%	-3%	?	-21%	23µM*	i
SMILES	TGFb SMAD3 inh	HepG2 tox	A549 tox	ATXN2 expr inh	Nrf2 block	ATXN viability
O=c1nc(N/N=C/c2ccccn2)cn[nH]1	6%	-13%	-25%	6.3µM*	?	i
c1cc(SC2CCCCC2)cc(-c2nc3cnccn3c2NC2CCCCC2)c1	-17%	16µM*	?	?	?	/
Cc1ccc2c(c1)sc(-c1ccc(N(C)C)cc1)[n+]2C	?	-32%	?	/	2.1µM*	?
O=S(=O)(c1ccc(-c2csc(-c3cccnc3)n2)cc1)N1CCCCC1	?	-27%	-15%	-36%	21µM*	?
Cc1ccc(C(=O)Nc2cccnc2)cc1S(=O)(=O)N1CCCCC1	-2%	-2%	-4%	0%	21µM*	i
Cc1ccc(NC(=O)CSc2nc3ccccc3c3nc(CCc4c(C)n[nH]c4C)nn23)c(C)c1	4%	2%	-8%	9%	/	i
CCC[C@H]1CN(c2ccccc2)C(=O)[C@@H]1CC(=O)Nc1ccc(Br)cc1	17%	-26%	/	-1%	/	i
CNC(=O)c1cccc(NC(=O)c2cc(-c3ccccc3)nc3c2cnn3C(C)C)c1	?	-27%	-20%	?	21µM*	?
COc1ccc(OCC(=O)NC(=S)Nc2ccc3c4c(cccc24)CC3)cc1	-1%	-9%	-7%	-7%	?	i
CCOc1ccccc1NC(=O)CN(c1ccc(C)cc1)S(=O)(=O)c1c(C)noc1C	0%	3%	-4%	-14%	16µM*	i
C(=Nc1cccnc1)c1ccc2ccccc2n1	-14%	0%	/	/	/	/
CC(C)(C)c1ccc(C(=O)N2CCNCC2)cc1	-7%	-23%	3%	3%	?	i
O=C(Nc1ncc(SCCN2CCCC2)s1)[C@]1(c2ccc(S(=O)(=O)C3CC3)cc2)C[C@@H]1C1CCCCC1	/	/	/	27µM*	/	/
CC[N+](CC)(CC)CC(=O)Nc1ccc(SC(F)F)cc1	2%	10%	3%	-25%	4%	i
O=S(=O)(Nc1ccc(-c2ccc(N3CCCCC3)nn2)cc1)c1ccc(OC(F)(F)F)cc1	?	-19%	-9%	-9%	/	?
O=C(NCCC1CCCCN1S(=O)(=O)c1ccc(F)cc1)C(=O)NCc1cccnc1 (stereo unspecified)	-2%	-9%	-3%	-4%	-10%	i
O=C(CS(=O)(=O)c1ccccc1)Nc1nnc(Cc2ccccc2)s1	50%	8%	-1%	1%	-1%	i
Cn1c(-c2cccc([N+](=O)[O-])c2)[n+](C)c2ccccc21	-6%	-23%	-11%	?	?	i
Cc1cc(N2CCOCC2)nc(SCc2c(Cl)cccc2Cl)n1	11µM*	-24%	4%	-13%	-27%	i
